# From PubChem BioAssay (NCATS)
# Inconclusive results are not listed. Where a call stands in place of a potency, no number is given. Activity calls are given as the source filed them. Unless noted, the call rests on the fitted dose curve; in most records, active means well fitted curve in the direction sought with a large enough effect; inconclusive means small, poorly fitted or top-dose-only effect, or another doubt; inactive means no such curve, though single readings can be large; an effect the other way counts as inactive or inconclusive.
# Legend:
# [1] = target: Glutathione peroxidase 1 (Homo sapiens) (UniProt P07203); test: Primary qHTS Assay for Inhibitors of Recombinant Selenoprotein Glutathione Peroxidase 1 (GPX1) (AID 1845191); conditions: recombinant GPX1, GR-coupled NADPH fluorescence, 15 min; series mostly up to 48.8 µM; further: nearly all actives have a fitted effect of over 65% in size
# Chain of Glutathione peroxidase 1 (Homo sapiens) (P07203 whole entry, looked up): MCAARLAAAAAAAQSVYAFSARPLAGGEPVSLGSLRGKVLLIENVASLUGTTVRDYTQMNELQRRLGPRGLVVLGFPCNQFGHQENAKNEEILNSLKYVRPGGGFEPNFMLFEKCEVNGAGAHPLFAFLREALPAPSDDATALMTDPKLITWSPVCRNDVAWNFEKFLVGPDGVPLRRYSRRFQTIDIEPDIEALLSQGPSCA
# How it was run: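 GPX1 10 nM, GR 100 nM, GSH 1 mM, NADPH 0.5 mM, CHP 0.5 mM (final). 30-min cpd preincubation, RT. Ex340/Em450 read t=0, t=15 min.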
# [2] = target: Glucocorticoid receptor (Homo sapiens) (UniProt P04150); test: qHTS assay for small molecule antagonists of glucocorticoid receptor signaling (AID 588533; active means well fitted inhibition curve with a large enough effect in the signal ratio, with a control signal flat, not every such curve was filed as active; the % refers to the signal ratio;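 further: cells stimulated with 2 nM dexamethasone as agonist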); conditions: HeLa MMTV-bla, GRE beta-lactamase ratio, antagonist mode, 18 h; series mostly up to 76.8 µM
# Chain of Glucocorticoid receptor (Homo sapiens) (P04150 whole entry, looked up): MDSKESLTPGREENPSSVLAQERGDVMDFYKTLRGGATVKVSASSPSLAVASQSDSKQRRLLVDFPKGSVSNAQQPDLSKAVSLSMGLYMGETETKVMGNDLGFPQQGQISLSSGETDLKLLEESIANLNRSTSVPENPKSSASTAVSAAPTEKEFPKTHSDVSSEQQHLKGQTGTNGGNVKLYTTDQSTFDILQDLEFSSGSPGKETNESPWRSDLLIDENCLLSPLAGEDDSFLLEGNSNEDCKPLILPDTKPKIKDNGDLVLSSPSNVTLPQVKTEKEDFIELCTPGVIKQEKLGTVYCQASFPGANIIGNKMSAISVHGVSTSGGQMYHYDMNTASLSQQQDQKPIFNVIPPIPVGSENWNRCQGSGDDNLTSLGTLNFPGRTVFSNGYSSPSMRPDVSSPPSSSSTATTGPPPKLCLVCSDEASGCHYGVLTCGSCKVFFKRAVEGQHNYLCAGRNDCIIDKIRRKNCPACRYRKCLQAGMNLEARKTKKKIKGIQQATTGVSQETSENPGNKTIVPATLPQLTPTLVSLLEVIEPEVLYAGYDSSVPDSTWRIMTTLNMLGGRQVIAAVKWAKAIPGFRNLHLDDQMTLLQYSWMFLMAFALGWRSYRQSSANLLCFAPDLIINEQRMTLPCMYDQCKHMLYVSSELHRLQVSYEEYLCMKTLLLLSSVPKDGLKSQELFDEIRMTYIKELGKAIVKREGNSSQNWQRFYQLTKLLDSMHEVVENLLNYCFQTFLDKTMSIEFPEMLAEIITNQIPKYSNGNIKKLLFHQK
# How it was run: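 Antagonist-mode qHTS: compound titrations added to GRE-bla HeLa cells, then dexamethasone 2 nM final; 18 h, 37 C. CCF4 FRET fluorescence normalized to dexamethasone and DMSO; IC50 from Hill fit.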
# [3] = target: Peroxisome proliferator-activated receptor gamma (Homo sapiens) (UniProt P37231); test: qHTS assay for small molecule agonists of peroxisome proliferator-activated receptor gamma signaling (AID 588536; active means well fitted curve in the direction sought with a large enough effect in the signal ratio, with a control signal flat, not every such curve was filed as active; the % refers to the signal ratio); conditions: HEK293 PPARg-UAS-bla, beta-lactamase ratio, 16 h, percent of rosiglitazone response, DMSO as zero; series mostly up to 76.7 µM
# Chain of Peroxisome proliferator-activated receptor gamma (Homo sapiens) (P37231 whole entry, looked up): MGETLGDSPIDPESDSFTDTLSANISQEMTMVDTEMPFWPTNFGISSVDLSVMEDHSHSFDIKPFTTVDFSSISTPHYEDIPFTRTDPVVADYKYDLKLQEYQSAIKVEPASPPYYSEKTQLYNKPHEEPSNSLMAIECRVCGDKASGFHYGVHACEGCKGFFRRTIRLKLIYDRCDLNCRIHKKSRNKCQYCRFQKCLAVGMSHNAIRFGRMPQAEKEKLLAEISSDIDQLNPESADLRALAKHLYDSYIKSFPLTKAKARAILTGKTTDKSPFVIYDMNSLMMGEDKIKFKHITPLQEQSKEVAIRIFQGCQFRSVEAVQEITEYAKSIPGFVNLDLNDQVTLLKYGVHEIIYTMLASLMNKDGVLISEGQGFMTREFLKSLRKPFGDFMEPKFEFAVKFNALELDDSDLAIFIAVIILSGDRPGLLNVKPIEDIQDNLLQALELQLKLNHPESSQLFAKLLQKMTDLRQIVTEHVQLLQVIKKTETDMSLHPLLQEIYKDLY
# How it was run: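 Using GeneBLAzer HEK293 cells, response was quantified by CCF4 fluorescence and normalized between basal DMSO (0%) and rosiglitazone 2 uM (100%); curves yielded half-maximal stimulation concentration and efficacy.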
# [4] = target: Peroxisome proliferator-activated receptor gamma (Homo sapiens) (UniProt P37231); test: qHTS assay for small molecule antagonists of peroxisome proliferator-activated receptor gamma signaling (AID 588537; active means well fitted inhibition curve with a large enough effect in the signal ratio, with a control signal flat, not every such curve was filed as active; the % refers to the signal ratio;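 further: reporter cells co-stimulated with 50 nM rosiglitazone agonist during compound treatment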); conditions: HEK293 PPARg-UAS-bla, beta-lactamase ratio, antagonist mode; series mostly up to 76.8 µM
# How it was run: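 Compounds are tested as concentration series for inhibition of rosiglitazone-driven (50 nM) reporter expression in GeneBLAzer PPAR-gamma-UAS-bla HEK293 cells. After 16 h at 37 C, CCF4 substrate is added for 2 h at room temperature and blue/green fluorescence is measured.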
# [5] = qHTS assay for small molecule agonists of retinoid X receptor alpha signaling (AID 588544; calls by dose curve); conditions: HEK293T RXRa-UAS-bla, beta-lactamase reporter, 18 h; 530 nm emission
# [6] = target: Retinoic acid receptor RXR-alpha (Homo sapiens) (UniProt P19793); test: as above; conditions: HEK293T RXRa-UAS-bla, beta-lactamase reporter, 18 h; series mostly up to 76.7 µM
# Chain of Retinoic acid receptor RXR-alpha (Homo sapiens) (P19793 whole entry, looked up): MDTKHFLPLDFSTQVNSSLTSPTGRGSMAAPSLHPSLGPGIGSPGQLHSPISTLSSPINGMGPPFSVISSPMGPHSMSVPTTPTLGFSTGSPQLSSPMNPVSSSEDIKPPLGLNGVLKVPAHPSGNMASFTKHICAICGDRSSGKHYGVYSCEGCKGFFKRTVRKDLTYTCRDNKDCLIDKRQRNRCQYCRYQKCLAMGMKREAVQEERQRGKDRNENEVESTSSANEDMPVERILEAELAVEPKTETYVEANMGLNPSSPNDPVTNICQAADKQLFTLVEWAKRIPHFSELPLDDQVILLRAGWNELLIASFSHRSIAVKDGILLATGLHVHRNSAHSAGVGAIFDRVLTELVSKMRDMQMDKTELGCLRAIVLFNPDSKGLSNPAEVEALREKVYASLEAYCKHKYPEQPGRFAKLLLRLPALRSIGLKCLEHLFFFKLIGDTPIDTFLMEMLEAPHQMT
# [7] = qHTS assay for small molecule antagonists of retinoid X receptor alpha signaling (AID 588546; active means well fitted inhibition curve with a large enough effect in the signal ratio, with a control signal flat, not every such curve was filed as active; the % refers to the signal ratio;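 further: cells stimulated with 9-cis-retinoic acid as agonist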); conditions: HEK293T RXRa-UAS-bla, beta-lactamase ratio, antagonist mode; measured here: W530 green channel, cytotoxicity proxy
# How it was run: (§1)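 Beta-lactamase reporter inhibition, read as CCF4 fluorescence ratio (ex 405, em 460/530 nm) after 2 h at RT. HEK293T UAS-bla cells, 2500/well, were stimulated with 9-cis-RA at 500 or 100 nM final alongside test compound for 18 h at 37 C.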
# [8] = target: Retinoic acid receptor RXR-alpha (Homo sapiens) (UniProt P19793); test: as above; conditions: HEK293T RXRa-UAS-bla, beta-lactamase ratio, antagonist mode
# How it was run: as §1
# [9] = qHTS assay for small molecule agonists of the antioxidant response element (ARE) signaling pathway (AID 651741; active means well fitted activation curve with a large enough effect in the signal ratio; the % refers to the signal ratio; further: potency means the concentration at half of the fitted maximal effect); conditions: HepG2 ARE-bla reporter, beta-lactamase FRET ratio, 16 h; series mostly up to 96 µM
# How it was run: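 Reporter: beta-lactamase under ARE, stably in HepG2. Exposure: 16 h, 37 C, compounds delivered in DMSO by pin tool after 5 h cell preincubation. Readout: FRET substrate fluorescence after 2 h at RT.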
# [10] = qHTS assay for cell viability of the p53RE-bla HCT-116 cell line (AID 743292); conditions: p53RE-bla HCT-116 viability, ATP luminescence, 16 h; series mostly up to 95 µM; further: nearly all actives have a fitted effect of over 55% in size
# How it was run: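 CellSensor p53RE-bla HCT-116 cells, 4,000/well, preincubated 5 h at 37 C, then exposed to compounds in DMSO for 16 h at 37 C. Viability read as CellTiter-Glo luminescence (intracellular ATP) after 30 min at room temperature.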
# [11] = Cell Viability - BJ (AID 421; calls by dose curve;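 further: potency means the concentration at half of the fitted maximal effect; cells exposed to compound for 40 hours at 37 °C before readout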); conditions: BJ fibroblast viability, qHTS
# How it was run: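 Quantitative HTS: ATP depletion in BJ cells after 40 hr compound exposure in complete culture medium, detected with CellTiter-Glo; AC50 from standard Hill fits.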
# [12] = Cell Viability - HepG2 (AID 433; calls by dose curve;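 further: potency means the concentration at half of the fitted maximal effect; cells exposed to compound for 40 hours; potency for ATP loss meaning cytotoxicity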); conditions: qHTS
# How it was run: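 HepG2 cells, 1500 per well, treated 40 hr at 37 °C in complete medium; viability from intracellular ATP by CellTiter-Glo luminescence. Normalized to DMSO and 100 uM tamoxifen; AC50 from Hill fit of qHTS concentration-response.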
# CP297 = test: qHTS profiling for inhibitors of Plasmodium falciparum proliferation (AID 504749); further: nearly all actives have a fitted effect of over 60% in size; further: potency means the concentration at half of the fitted maximal effect; conditions: P. falciparum in erythrocytes, SYBR Green DNA, 72 h; series mostly up to 28.7 µM
# How it was run: (§2)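 Quantitative HTS: compounds pinned into medium, infected erythrocytes added (0.3% parasitemia, 2.5% hematocrit), 72 h culture at 37 C under 5% CO2. Saponin/Triton lysis with SYBR Green I, overnight RT, then fluorescence read.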
# DIV17 = test: as above; conditions: P. falciparum in erythrocytes, SYBR Green DNA, 72 h; series mostly up to 28.7 µM
# How it was run: as §2
# ICS = test: as above; conditions: P. falciparum in erythrocytes, SYBR Green DNA, 72 h; series mostly up to 28.7 µM
# How it was run: as §2
# W2 = test: as above; conditions: P. falciparum in erythrocytes, SYBR Green DNA, 72 h; series mostly up to 28.7 µM
# How it was run: as §2
# [13] = NCATS anti-infectives library activity on HEK293 viability as a counter-qHTS vs the C. elegans viability qHTS (AID 1745854); conditions: HEK293 viability counter-screen; series mostly up to 41.8 µM;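 further: HEK293 cells exposed to compounds for 24 hr before the viability read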
# How it was run: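 Counter-screen for cytotoxicity: HEK293, 24 hr, 37C, compounds up to 41.7 uM final (a dilution series, 1:5). Readout CellTiter-Glo luminescence, 10 min RT. Digitonin control, 83.3 uM final.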
# [14] = NCATS anti-infectives library activity on the primary C. elegans qHTS viability assay (AID 1745855; calls by dose curve); conditions: C. elegans worm area imaging, day 7; series mostly up to 41.8 µM
# How it was run: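 GFP read-out by 488 nm laser cytometry at day 0, 3 and 7, gated on object perimeter, area and peak intensity, scored viability of PE254-GFP-FLuc worms exposed to compound in S medium with bacterial capsules at 21 °C.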
# [15] = target: Rap guanine nucleotide exchange factor 3 (Homo sapiens) (UniProt O95398); test: Confirmatory qHTS for antagonist of cAMP-regulated guanine nucleotide exchange factor 3 (EPAC1) (AID 1645880); conditions: EPAC1 Rap1B-BODIPY-GDP exchange, fluorescence; series mostly up to 115 µM; further: nearly all actives have a fitted effect of over 55% in size
# Chain of Rap guanine nucleotide exchange factor 3 (Homo sapiens) (O95398 whole entry, looked up): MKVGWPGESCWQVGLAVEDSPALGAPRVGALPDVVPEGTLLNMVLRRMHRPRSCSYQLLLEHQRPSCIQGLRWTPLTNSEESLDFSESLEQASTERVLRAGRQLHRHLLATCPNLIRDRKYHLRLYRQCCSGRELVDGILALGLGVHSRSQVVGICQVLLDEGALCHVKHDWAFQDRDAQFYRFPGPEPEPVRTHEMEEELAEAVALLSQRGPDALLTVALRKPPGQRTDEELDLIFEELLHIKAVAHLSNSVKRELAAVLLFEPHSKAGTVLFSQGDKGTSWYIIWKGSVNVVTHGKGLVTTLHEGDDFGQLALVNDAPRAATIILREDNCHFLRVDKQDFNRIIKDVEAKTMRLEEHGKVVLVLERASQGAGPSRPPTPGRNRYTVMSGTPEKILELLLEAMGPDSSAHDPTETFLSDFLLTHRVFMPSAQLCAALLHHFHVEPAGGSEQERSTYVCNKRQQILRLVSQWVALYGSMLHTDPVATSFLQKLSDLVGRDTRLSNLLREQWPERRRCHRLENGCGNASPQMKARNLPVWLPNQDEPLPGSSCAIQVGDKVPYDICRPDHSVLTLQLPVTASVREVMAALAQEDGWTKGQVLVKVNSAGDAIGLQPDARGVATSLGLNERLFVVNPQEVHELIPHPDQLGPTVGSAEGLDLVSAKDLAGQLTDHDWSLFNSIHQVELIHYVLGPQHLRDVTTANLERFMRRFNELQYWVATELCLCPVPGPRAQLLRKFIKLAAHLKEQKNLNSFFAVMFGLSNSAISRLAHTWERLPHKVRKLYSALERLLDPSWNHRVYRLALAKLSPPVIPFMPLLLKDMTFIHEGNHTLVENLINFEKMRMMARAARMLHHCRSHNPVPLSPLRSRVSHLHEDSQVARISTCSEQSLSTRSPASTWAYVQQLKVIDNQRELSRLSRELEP
# How it was run: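 Released BODIPY-GDP fluoresces less than Rap1-bound BODIPY-GDP; the signal is followed at 480/540 nm at 5-min intervals over 30 min, after 5 min at room temperature. Reactions contain 100 nM EPAC1, 250 nM RAP1B-BODIPY-GDP and 50 uM GDP; results are normalized to ATA and DMSO.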
# [16] = Cell Viability qHTS for small molecule stabilizers of the endoplasmic reticulum resident proteome (AID 1508629); conditions: cell viability counter-screen, 100 nM thapsigargin for final 4 h;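 further: compound exposure about 46 h in total before the viability read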; further: potency means the concentration at half of the fitted maximal effect;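 on max response: human SH-SY5Y neuroblastoma cells carrying the GLuc-SERCaMP reporter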
smiles,measurement,setting,value
CN(C(=O)Cc1ccccc1)[C@H](CN1CCCC1)c1ccccc1,Potency,[1],inactive
Cc1ccc2cc3c(ccc4ccccc43)c3c2c1CC3,Potency,[2],inactive
same,outcome,[3],inactive
same,Potency,[4],inactive
same,max response,[5],0.698%
same,outcome,[6],inactive
same,max response,[7],24.7%
same,max response,[8],-30.8% (inactive)
same,Potency,[9],2.17 µM (active)
same,outcome,[10],inactive
CC(C)(c1ccc(OCC2CO2)cc1)c1ccc(OCC2CO2)cc1 (centres undefined),Potency,[11],> 92 µM (inactive)
same,Potency,[12],> 92 µM (inactive)
same,outcome,[10],inactive
CCN1C[C@]2(COC)[C@H](O)C[C@H](OC)[C@]34C1C([C@H](OC)[C@H]23)[C@]1(OC(C)=O)C2[C@@H](OC(=O)c3ccccc3)C(O)(C[C@H]24)[C@@H](OC)[C@@H]1O,Potency,CP297,inactive
CC(C)[C@@]1(NC(=O)[C@H]2CC3c4cccc5[nH]cc(c45)C[C@H]3N(C)C2)O[C@@]2(O)C3CCCN3C(=O)[C@@H](Cc3ccccc3)N2C1=O (some centres undefined),Potency,DIV17,0.849 µM (active)
same,Potency,ICS,0.447 µM (active)
same,Potency,W2,0.953 µM (active)
CCC(=O)CCCCC[C@@H]1NC(=O)[C@H]2CCCCN2C(=O)[C@H]([C@@H](C)CC)NC(=O)[C@H](Cc2cn(OC)c3ccccc23)NC1=O,Potency,[13],inactive
same,Potency,[14],inactive
C(=C/c1ccccc1)/CN1CCN(CCOC(c2ccccc2)c2ccccc2)CC1,Potency,[15],inactive
O=C(O)c1ccccc1-c1c2cc(Br)c(=O)cc-2oc2[c]([Hg])c(O)c(Br)cc12,Potency,DIV17,inactive
same,Potency,ICS,inactive
same,Potency,W2,inactive
CC(C)(O)[C@H]1O[C@@H]2CC[C@]3(C)[C@@]4(C)c5[nH]c6ccccc6c5C[C@@H]4CC[C@]3(O)C2=CC1=O,Potency,[15],inactive
CCN(CC)CCO[C@H]1CC[C@@]2(C)C(=CC[C@@H]3[C@H]2CC[C@]2(C)C(=O)CC[C@H]32)C1,Potency,[16],12.6 µM (active)
same,Potency,CP297,inactive
O=NN1CCCC1c1cccnc1 (centres undefined),Potency,[13],inactive
same,Potency,[14],inactive
CC(C)[C@@]1(NC(=O)[C@@H]2C[C@H]3c4cccc5[nH]cc(c45)C[C@@H]3N(C)C2)O[C@@]2(O)[C@H]3CCCN3C(=O)[C@H](Cc3ccccc3)N2C1=O,max response,[16],-30.4% (inactive)
